These results are taken from PubChem BioAssay AID2685 (National Center for Advancing Translational Sciences (NCATS), 2010).

The structures appear in SMILES notation. Out of some 320,000 compounds screened, about 2,100 (0.66%) were called active. Inconclusive results (about 53%) are left out. Calls follow the shape of the dose curve; as a rule, active = well fitted inhibition curve with a large enough effect in the signal ratio, with a control signal flat (not every such curve was filed as active); inconclusive = small, poorly fitted or top-dose-only effect, or effect the other way, or a change in a side signal; inactive = flat fitted curve, though single readings scatter; the % refers to the signal ratio. The entries come from a sample that favours actives as a whole.
Potency is read from the fitted curve at half-maximal effect.

This assay is described as follows: qHTS Assay for Lipid Storage Modulators in Drosophila S3 Cells.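 As to cell number change: cells counted by Cell Tracker Red CMTPX staining in the red channel.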 As to lipid storage change, negative = inhibition: % is scaled to controls: 0 for no effect and ±100 for the full control effect. To be noted: BODIPY lipid droplet fluorescence, 18-24 h, cells fed with added oleic acid; cell number change: measured here: cell count max response; series mostly up to 46.1 µM; lipid storage change, negative = inhibition: at the top concentration. In outline: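 Drosophila S3 cells loaded with oleic acid (400 uM, as added) and compounds at several concentrations; lipid droplets imaged by 488-nm laser-scanning cytometry, 500–530 nm intensity and object ratio to cell channel. Percent activity normalized to 20 uM Triacsin C.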
Consider `COc1ccc(CC(=O)OCC(=O)Nc2ccc(C(=O)Nc3ccc(OC)cc3)cc2)cc1`, for which the “lipid storage change, negative = inhibition” value is 0.407% (inactive) and the cell number change came out at 6.99%. In the same order, the values of `Clc1ccc(CNC2CCCC2)c(Cl)c1` are -3.52% (inactive) and -13.9%. In the same order, the values of `O=C(CSc1nnc(-c2ccncc2)n1-c1ccccc1)Nc1ccc(C(=O)O)cc1` are 2.17% (inactive) and 4.34%. For `COc1ccc([N+](=O)[O-])cc1NC(=S)NC(C)=O`, the “lipid storage change, negative = inhibition” value is -18.5% (inactive) and the cell number change came out at 0.615%.

Take `Cc1ccc(NC(=O)c2ccc(Cl)c(NC(=O)c3cccs3)c2)cc1`: the Potency was 25.9 µM (active) and the cell number change came to 17.6%. With `COc1ccc(OC)c(S(=O)(=O)N2CCCC(C(=O)N3CCC(C(N)=O)CC3)C2)c1` (stereo not given), the “lipid storage change, negative = inhibition” value is 29.6% (inactive). Take `CCOc1ccc(-c2cc(CCCC(=O)NCc3ccco3)no2)cc1`: the “lipid storage change, negative = inhibition” value is 21.6% (inactive) and the cell number change was 7.38%. As for `COC(=O)[C@H]1C2CCC(C(=O)OC)(CC2)[C@H]1C(=O)OC`, the Potency was 1.3 µM (active) and the cell number change is -5.5%.

As to `CN(C)S(=O)(=O)c1cccc(COC(=O)CCNC(=O)c2ccc([N+](=O)[O-])cc2)c1`, the Potency is 2.31 µM (active) and the cell number change is 9.78%.

Regarding `N/C(=N\OC(=O)C1CCCCC1)c1cccnc1`, the “lipid storage change, negative = inhibition” value is 2.61% (inactive) and the cell number change is -2.17%. Consider `CC1CCC(NCCNC(=O)c2ccco2)CC1` (stereo not given), for which the Potency is 0.82 µM (active) and the cell number change was 15.3%.

Turning to `CC(O)c1nc2ccc(C(=O)O)cc2[nH]1` (stereo not given), the “lipid storage change, negative = inhibition” value was -2.22% (inactive) and the cell number change is -0.214%. Regarding `Cc1nnsc1S(=O)c1ccccc1Cl` (stereo not given), the “lipid storage change, negative = inhibition” value was 14.1% (inactive) and the cell number change is -9.44%.

For the molecule `Cc1ccccc1N=C1N=C(N)c2ccccc21`, the “lipid storage change, negative = inhibition” value was 3.18% (inactive) and the cell number change was 4.71%. Regarding `O=C(O)c1ccccc1C(=O)NCCCn1ccnc1`, the “lipid storage change, negative = inhibition” value was 6.83% (inactive) and the cell number change came to 7.04%. The matching figures for `CCOc1ccccc1CNC(=O)c1ccc(Sc2ccc(Cl)cc2)c(NC(C)=O)c1`: 22.8% (inactive) and 7.67%. Regarding `CCCc1cc(C(=O)Nc2cccc([N+](=O)[O-])c2)cs1`, the Potency is 20 µM (active) and the cell number change worked out at 24.5%.

On to `O=C(Nc1ccc(S(=O)(=O)N2CCCCC2)cc1)c1ccc(CN2CCc3ccccc3C2)cc1`, for which the Potency was 18.4 µM (active) and the cell number change was -10.9%. Turning to `Cc1c(C)c2ccc(OC(C)C(=O)N3CC[C@@]4(O)CCCC[C@H]4C3)c(C)c2oc1=O` (stereo not given in full), the Potency is 5.8 µM (active) and the cell number change is -28.5%. Regarding `CC(=O)N(C)c1ccc(NC(=O)c2ccco2)cc1`, the “lipid storage change, negative = inhibition” value was -5.89% (inactive) and the cell number change came to -3.91%. For the molecule `C=CCn1cccc(C(=O)Nc2ccc(C)cc2)c1=O`, the “lipid storage change, negative = inhibition” value is 15.4% (inactive) and the cell number change is 10.2%. Take `O=C1[C@@H]2Cc3c([nH]c4ccccc34)C(c3ccccc3)N2C(=O)CN1C1CC1` (stereo not given in full): the Potency is 4.11 µM (active) and the cell number change was -19.8%. For `O=C(Nn1cnc2ccccc2c1=O)c1ccccc1F`, the “lipid storage change, negative = inhibition” value was -8.71% (inactive) and the cell number change is -5%. The matching figures for `O=[N+]([O-])c1cccnc1NCCNc1ncc(C(F)(F)F)cc1Cl`: -22.1% (inactive) and -29.3%. On to `CN(CCc1ccccn1)Cc1ccc(Cl)c(Cl)c1`, for which the “lipid storage change, negative = inhibition” value is 7.09% (inactive) and the cell number change was -4.68%. In the same order, the values of `COc1ccc(C(=O)CSc2nnc(C3CC3)n2N)cc1` are -0.56% (inactive) and -1.83%. In the same order, the values of `O=C(Nc1cccc(NC(=O)c2ccc(Br)o2)n1)c1ccc(Br)o1` are 17.3% (inactive) and -4.87%. For `O=C(CCNS(=O)(=O)c1ccc(Cl)cc1)N1CCN(Cc2ccccc2)CC1`, the “lipid storage change, negative = inhibition” value was -8.38% (inactive) and the cell number change was -14.8%.

For `COc1ccc(C2CC2/C(C)=N/OC(=O)c2cccs2)cc1` (stereo not given), the molecule was classed as inactive.

Consider `NC(=O)C1=C[C@@H](C2CCCCC2)C[C@@H](OCCCCO)O1`, for which the “lipid storage change, negative = inhibition” value was 5.82% (inactive) and the cell number change was 1.59%. With `Cc1cc(C)c(CN2CCC(N3CCC(C(=O)NCC4CCCO4)CC3)CC2)cc1C` (stereo not given), the outcome was inactive.

Consider `Cc1cc(C)cc(NC(=S)N2CCC(N(C)CC3CCCO3)CC2)c1` (stereo not given), for which the “lipid storage change, negative = inhibition” value was 2.61% (inactive) and the cell number change is 11.9%. Regarding `CCCCC(C(=O)N/N=C/c1ccccn1)C(=O)N/N=C/c1ccccn1`, the “lipid storage change, negative = inhibition” value was 15.9% (inactive) and the cell number change is 2.01%. In the case of `O=C(Nc1cccc(F)c1)c1ccccc1`, the result was inactive and the cell number change turned out to be -17.1%. With `CC1(C)CC(=O)C(CC(=O)NC(=O)NCc2ccccc2)=C(O)C1`, the “lipid storage change, negative = inhibition” value is 0.0826% (inactive) and the cell number change was 9.3%. On to `C=CCN(C(=O)c1ccccc1)C1CCS(=O)(=O)C1` (stereo not given), for which the result was inactive and the cell number change was 22.7%. For `O=C(O)c1cc2ncc(-c3[nH]ncc3[N+](=O)[O-])cn2n1`, the molecule was called inactive and the cell number change stood at 25.8%.

On to `Cn1c(=O)c(/C=C/c2ccc(F)cc2)nc2ccccc21`, for which the “lipid storage change, negative = inhibition” value was -6.81% (inactive) and the cell number change was -1.08%. As for `CCN(CC)S(=O)(=O)c1cc(NC(=O)CNc2cccc(S(=O)(=O)N3CCOCC3)c2)ccc1C`, the Potency was 2.06 µM (active) and the cell number change came to -23.6%. In the case of `COc1cccc(NC(=S)Nc2cc(C(=O)O)ccc2N2CC3CC(C2)c2cccc(=O)n2C3)c1` (stereo not given), the “lipid storage change, negative = inhibition” value is -0.148% (inactive) and the cell number change is -20.1%.

As for `CCOC(=O)C1CCN(C(=O)Cn2cnc3sc(C)c(S(=O)(=O)N4CCOCC4)c3c2=O)CC1`, the result was inactive and the cell number change is 1.25%. For the molecule `Cc1ccc(-c2cccc(C3CC=CC4C3C(=O)N(Cc3ccccc3)C4c3ccc(C(F)(F)F)cc3)c2)cc1` (stereo not given), the “lipid storage change, negative = inhibition” value was 12.2% (inactive) and the cell number change is 0.818%. For `O=C(O)CCCC(=O)Nc1ccccc1C(=O)N1CCCC1`, the Potency was 4.61 µM (active) and the cell number change is 0.517%. With `O=C(CSc1ccc(C(F)(F)F)cc1[N+](=O)[O-])N1CCOCC1`, the “lipid storage change, negative = inhibition” value was -21.4% (inactive) and the cell number change was -7.3%. The matching figures for `O=C(c1ccccc1)N1N=C(c2ccco2)CC1c1cccs1` (stereo not given): -0.755% (inactive) and 16.1%.

On to `O=C(Nc1ccccc1F)C(=O)c1cn(CC(=O)N2CCCCC2)c2ccccc12`, for which the “lipid storage change, negative = inhibition” value is 8.05% (inactive) and the cell number change is -5.77%. Turning to `Cc1cc(NC(=O)CCC(=O)N(CC(=O)NCC2CCCO2)c2ccc3c(c2)OCCO3)no1` (stereo not given), the “lipid storage change, negative = inhibition” value is 1.58% (inactive) and the cell number change was found to be 10.4%.

Regarding `CN(C)CCCNCCCNC(=O)/C(=N\O)c1ccccn1`, the “lipid storage change, negative = inhibition” value is 1.85% (inactive) and the cell number change is 11.1%.

Turning to `COC(=O)C1CCN(S(C)(=O)=O)CC1`, the molecule was called inactive and the cell number change is 4.24%.

Consider `CCCN1CCN(C(=O)C2CCN(c3ncnc4c3nc3n4CCCCC3)CC2)CC1`, for which the molecule was called inactive and the cell number change was -18.8%. In the same order, the values of `O=C(CN1C(=O)/C(=C\c2cccs2)SC1=S)Nc1cccc(C(=O)O)c1` are “inactive” and 24%. With `COCCN(C(=O)CNC(=O)c1cccs1)C(C(=O)NC1CCCCC1)c1ccco1` (stereo not given), the “lipid storage change, negative = inhibition” value was 6.95% (inactive) and the cell number change was -12.2%.

Regarding `COc1cccc(NC(=O)CSc2nnc(Cn3nnc4ccccc43)n2C)c1`, the “lipid storage change, negative = inhibition” value was -5.06% (inactive) and the cell number change was 1.13%.

For `CCOc1ccccc1CN1CCNC(=O)C1CC(=O)NCCc1ccccn1` (stereo not given), the “lipid storage change, negative = inhibition” value was -15.3% (inactive) and the cell number change amounted to -15.8%. In the same order, the values of `FC(F)(F)c1ccnc(N2CCN(Cc3cnc(-c4ccccc4)[nH]3)CC2)c1` are 8.54% (inactive) and 15%.

On to `CSc1nc(=S)n(Cc2ccccc2)c(C)c1C(C)=O`, for which the “lipid storage change, negative = inhibition” value was 0.545% (inactive) and the cell number change came out at 2.19%. For the molecule `Cc1ccc(N(C)S(=O)(=O)c2cccc(C(=O)NCC(c3ccco3)N3CCCC3)c2)cc1` (stereo not given), the Potency was 7.31 µM (active) and the cell number change was -25.8%. On to `O=C(c1cccc(Cl)c1)N1CCC(N2CCC(C(=O)N3CCOCC3)CC2)CC1`, for which the “lipid storage change, negative = inhibition” value was -10.6% (inactive) and the cell number change came to -7.23%. The matching figures for `Cc1ccc(CNC(=O)[C@H](Cc2ccccc2)NC(=O)c2ccco2)cc1`: 11.7% (inactive) and 9.45%.
